ssDAF-12 act = S. stercoralis DAF-12 activation, primary screen; HEK293 ssDAF-12/GRIP1 lit1-tk-luc reporter, luminescence; % of 3 µM dafachronic acid response; activation, % at 6.8 µM; 370,000 compounds, 1% hits; AID 652126;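 active means activation above the mean over all tested compounds plus 3 SD, cut at about 0.9% in these data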
DAX1 inh-1 = NR0B1 (DAX1) inhibition; 340,000 compounds, 0.99% hits; HEK293 Gal4-DAX1 luciferase reporter, luminescence; inhibition, % at 6.75 µM; P51843;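 active means inhibition above the mean over all tested compounds plus 3 SD, cut at about 4.2% in these data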;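 further: inhibition shows as a rise in luminescence from relieved DAX1 repression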
DAX1 inh-2 = inhibitors of DAX1 repression of SF-1 activated StAR promoter; 370,000 compounds, 1.1% hits; inhibition, % at 6.8 µM; HEK293T StAR-luciferase reporter, SF-1/DAX-1 repression relief; AID 652010;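 active means inhibition above the mean over all tested compounds plus 3 SD, cut at about 3.6% in these data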;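 further: higher inhibition means more luminescence from relief of DAX-1 repression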
Rev-erbA mod = Rev-erb alpha (human) modulation; P20393; Rev-erbα–FITC-DNA binding, fluorescence polarization, 90 min; activity, % at 10 µM; 370,000 compounds, 0.79% hits;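 active means activity above about 14%, limit read from the data; passing the limit was not always enough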
Target sequence (P20393 whole entry, looked up): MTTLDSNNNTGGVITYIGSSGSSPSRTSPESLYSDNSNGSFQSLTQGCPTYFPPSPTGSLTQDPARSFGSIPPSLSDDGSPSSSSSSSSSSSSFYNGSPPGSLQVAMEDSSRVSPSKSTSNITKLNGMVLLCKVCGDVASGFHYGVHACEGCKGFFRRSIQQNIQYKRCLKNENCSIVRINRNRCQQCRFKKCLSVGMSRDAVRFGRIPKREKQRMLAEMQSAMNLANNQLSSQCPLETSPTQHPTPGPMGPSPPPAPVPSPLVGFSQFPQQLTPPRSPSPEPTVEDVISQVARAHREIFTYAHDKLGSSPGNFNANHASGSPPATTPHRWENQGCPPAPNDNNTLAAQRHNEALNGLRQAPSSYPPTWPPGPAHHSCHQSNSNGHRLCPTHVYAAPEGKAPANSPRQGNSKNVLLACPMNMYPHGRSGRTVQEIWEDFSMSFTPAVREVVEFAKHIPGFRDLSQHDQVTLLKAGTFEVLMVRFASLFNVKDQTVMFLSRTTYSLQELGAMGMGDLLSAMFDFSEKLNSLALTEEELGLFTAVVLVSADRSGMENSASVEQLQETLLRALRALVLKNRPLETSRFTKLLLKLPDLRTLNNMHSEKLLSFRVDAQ
hgDAF12 agonist = activates the H. glycines DAF-12 receptor ligand-binding domain; HEK293 GAL4-hgDAF12 UAS-luciferase reporter, agonist luminescence; normalized to butyrate control; activation, % at 6.8 µM; 370,000 compounds, 1.8% hits; AID 687014;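 active means activation above a cutoff set at the mean of all screened compounds plus 3 SD, cut at about 10% in these data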
hcDAF-12 act = activators of H. contortus DAF-12 nuclear receptor; activation, % at 6.8 µM; 370,000 compounds, 1.4% hits; HEK293 hcDAF-12 lit1-tk-luc reporter, luminescence; 0% DMSO, 100% Δ7-dafachronic acid;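 active means activation above the mean of all tested compounds plus 3 SD, cut at about 5.5% in these data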
Of the large screens only hits and unclear results are named; the others gave an inactive call. Compounds with a hit are over-represented: about 4.8% of the library has one in this group of screens.

CCOC(=O)C1CSCCS(=O)(=O)N1Cc1cccc(F)c1 (stereo not given)	none (no result: DAX1 inh-1)
CCN(CC)c1ccc(/C=N/NC(=O)Nc2ccccc2)cc1	hgDAF12 agonist 11
COc1ccc(OC)c(N)c1	DAX1 inh-1 5.1
CN1CCc2c(sc(NC(=O)c3ccc([N+](=O)[O-])o3)c2C(N)=O)C1	none
CCN(CC)CCNC(=O)c1cc2c(=O)n(C)c3ccccc3c2s1	hcDAF-12 act 6.3
Cc1ccc(CNC(=O)OC(C)(C)C)c(/C=C/S(=O)(=O)NCCc2ccccc2)c1	none (no result: DAX1 inh-1)
Cc1cccc(C(=O)N[C@H]2CC[C@@]34CCCN3C(=O)CCC[C@H]4[C@H]2C)c1	none (no result: DAX1 inh-1, DAX1 inh-2)
COc1cc(OC)c(NC2c3ccccc3C(=O)N2c2cc(C)ccn2)cc1Cl (stereo not given)	DAX1 inh-2 3.6, hgDAF12 agonist 11.7
CCc1ccc(C(=O)Nn2c(C)nc3ccccc3c2=O)cc1	ssDAF-12 act 1.0
CCOC(=O)c1cnc2c(ccc3ccccc32)c1NCCCN(C)C	DAX1 inh-1 8.1, hgDAF12 agonist 13
COc1ccc(OC)c(Nc2ncnc3ccccc23)c1	none
O=CNc1cc2c(cc1Br)-c1ccccc1C2O (stereo not given)	none
C(#CSCc1ccccc1)SCc1ccccc1	DAX1 inh-1 4.3
CCOC(=O)[C@H]1[C@H]2COc3ccc(Br)cc3[C@H]2N2C(=O)CN(CCc3c[nH]c4ccccc34)C(=O)[C@@]12C	ssDAF-12 act 0.9
CN1CCN(C(=O)CSc2ccc(Cl)cc2)CC1	DAX1 inh-1 4.6
CC1CCN(C(=O)c2ncn3c2C(=O)NC[C@@H]3C)CC1	none (no result: DAX1 inh-1)
c1cnc2nc3c4ccccc4c4ccccc4c3nc2c1	none
CCCN(CCC)CCCNC(=O)c1cc2c(=O)n(CC)c3ccccc3c2s1	DAX1 inh-1 7.3
CCN1CCN(c2ccc(NC(=O)c3cccc(F)c3)cc2Cl)CC1	hgDAF12 agonist 13
CC(C)C(=O)Nc1ccc(NC(=O)c2cccnc2)cn1	none
CC1CCC(=O)N(CCSc2ccccc2)CC1 (stereo not given)	hcDAF-12 act 6.2
COc1ccc(N2CCCC2)c(NC(=O)COc2ccccc2Cl)c1	ssDAF-12 act 1.5
O=C(N1CCOCC1)N1CCN(S(=O)(=O)c2ccc(Cl)cc2)C1	ssDAF-12 act 1.0
COc1ccccc1C(=O)N1CCN(C(=O)[C@@H](Cc2ccccc2)NC(=O)[C@H]2O[C@@H](n3ccc(=O)[nH]c3=O)[C@H](O)[C@@H]2O)CC1	none (no result: DAX1 inh-1)
COc1cc(-n2c(=O)c3ccccc3n(CC(=O)c3ccc(Br)cc3)c2=O)cc(OC)c1OC	DAX1 inh-1 5.4
CC(=O)C1=CCN(C)CC1	none (no result: DAX1 inh-1)
Cc1c(C(=O)O)cnc2cc(-c3ccc(Cl)cc3)nn12	ssDAF-12 act 1.1
CCCN(CC1CC1)C(=O)CN1C(=O)C2CCCCN2C(=O)c2ccccc21 (stereo not given)	none (no result: DAX1 inh-1)
CCC(=O)c1cn(CC(=O)O)c2ccccc12	none
CC(=O)Nc1c(C(=O)O)[nH]c2ccccc12	hcDAF-12 act 6.1
O=C(NCCNc1ccc([N+](=O)[O-])cc1)c1ccccc1Br	none
CCC(=O)Nc1cccc2cccnc12	none
CC(C)CC1C(=O)N(Cc2cn(CCC3OCCCO3)nn2)CCS(=O)(=O)N1Cc1ccc(-c2ccc(Cl)nc2)cc1 (stereo not given)	DAX1 inh-1 5.1
COCC#Cc1ccc(CC[C@H]2O[C@H]3CC[C@@H](CO)O[C@H]3C[C@H]2n2cc(C3CC3)nn2)cc1	none (no result: DAX1 inh-1)
CCc1ccc2nc(NC(=O)c3ccc(N4C(=O)CCC4=O)cc3)sc2c1	DAX1 inh-1 4.4
CN(Cc1ccc(C(C)(C)C)cc1)C(=O)C1CCN(C(=O)Nc2ccccc2)CC1	DAX1 inh-1 7.6
N#Cc1ccc(C(=O)N/N=C/c2cn(CC(=O)O)c3ccccc23)c(F)c1	hcDAF-12 act 5.7
CCC[C@H]1[C@@H](OC(=O)NCc2ccco2)CC[C@@]23CCCN2C(=O)CCC[C@@H]13	none (no result: DAX1 inh-1, DAX1 inh-2)
CSc1ccccc1OCc1cc(C(=O)NC2CCOC2)no1 (stereo not given)	none
CCOc1ccccc1NC(=O)Nc1cccc(NC(C)=O)c1	none
CC(=O)N1CCc2c1cccc2S(=O)(=O)NC(CC(C)C)C(=O)Nc1ccccc1C (stereo not given)	none (no result: DAX1 inh-1)
CCOC(=O)NC[C@@]1(C(=O)OC)CC(=O)N(C)[C@@H]1c1ccccc1	none (no result: DAX1 inh-1)
COC(=O)CCCC(=O)OC	DAX1 inh-1 4.3
CC(C)c1ccc(-c2nnc(N)s2)cc1	hgDAF12 agonist 11, hcDAF-12 act 6.0
O=S(=O)(O)CCCS(=O)(=O)O	none (no result: ssDAF-12 act, DAX1 inh-1, DAX1 inh-2, hgDAF12 agonist, hcDAF-12 act)
Cc1nc(NC(=S)NC(=O)COc2ccccc2Cl)ccc1Br	ssDAF-12 act 0.9
Cc1cc(C(=O)COC(=O)c2ccc(Cl)c(S(N)(=O)=O)c2)c(C)n1CC1CCCO1 (stereo not given)	DAX1 inh-1 4.6
N=c1oc2ccccc2cc1C(=O)Nc1ccccc1	hgDAF12 agonist 13, hcDAF-12 act 5.9
COc1ccc(CN2C(C(=O)NC3CCCC3)CSCCS2(=O)=O)cc1 (stereo not given)	none (no result: DAX1 inh-1)
Cc1ccc(CC(=O)Nc2nc3c(s2)CCCC3)cc1	none
CN1CCc2c(sc(/N=C/c3c[nH]c4ccccc34)c2C(N)=O)C1	hcDAF-12 act 5.9 (no result: DAX1 inh-1)
Cc1ccc(S(=O)(=O)NCc2cn3c(C)csc3n2)cc1	none
O=C(Nc1ccccc1C(=O)NC(Cc1c[nH]c2ccccc12)C(=O)O)c1ccco1 (stereo not given)	ssDAF-12 act 1.4
O=C(C/C=N/OCc1c(Cl)cccc1Cl)c1ccccc1	ssDAF-12 act 0.9
CCOc1cc(OCC)cc(C(=O)N2CCC[C@@H]2C(=O)N2CCC[C@@H]2C(=O)NCc2cccc(OC)c2)c1	none (no result: DAX1 inh-1)
COc1ccc(OC)c(/C=C/c2ccc3cccc(O)c3n2)c1	none
COc1ccc(NC(=O)Nc2ccc(F)cc2F)cc1	ssDAF-12 act 1.1
CCOC(=O)c1c(NC(=S)NCc2ccccc2)sc2c1CCN(C(=O)OCC)C2	DAX1 inh-1 6.0
COc1ccc(-c2cc(-c3nnc(SCC(=O)Nc4ccccc4-c4ccccc4)n3N)[nH]n2)cc1	none (no result: DAX1 inh-1)
O=C(c1ccc2c3n(nc2c1)-c1ccccc1CO3)N1CCCCC1	hgDAF12 agonist 11, hcDAF-12 act 6.5
